# Test results as given in PubChem BioAssay (NCATS).
# Results filed as inconclusive are left out. The list shows a part of the results. A call without a number means that no potency is given here. The source made the active and inactive calls. Unless noted, calls come from the whole dose curve; as a rule, active = well fitted curve in the direction sought with a large enough effect; inconclusive = small, poorly fitted or top-dose-only effect, or another doubt; inactive = no such curve, though single readings can be large; an effect the other way counts as inactive or inconclusive.
# Key:
# [1] = target: Mitogen-activated protein kinase 10 (Mus musculus) (UniProt Q61831); assay: JNK3 AlphaScreen Assay (AID 530; active = well fitted curve in either direction with a large enough effect, not every such curve was filed as active;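 note: kinase came from lysate of stimulated human HepG2 cells; signal reports phosphorylation of biotinylated GST-cJun 1-79 at Ser73 with 10 µM ATP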); settings: JNK3 lysate, c-Jun phosphorylation; series mostly up to 57.1 µM
# Procedure, shortened: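 HepG2 lysate (IL-1b/TNFa pre-activated) + biotin-GST-cJun 1-79 + anti-pSer73 cJun; cpd titration, 15 min RT; ATP 10 uM start; Tris pH 7.6, MgCl2, DTT, vanadate; beads in EDTA buffer; AlphaScreen.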
# [2] = target: Cytochrome P450 3A4 (Homo sapiens) (UniProt P08684); assay: qHTS Assay for Activators of Cytochrome P450 3A4 (AID 885); settings: recombinant CYP3A4, Luciferin-PPXE luminescence, 60 min; series mostly up to 57.1 µM; note: nearly all actives have a fitted effect of over 65% in size
# Procedure, shortened: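 Luminescent readout of luciferin formed from 25 uM Luciferin-PPXE (KM level) by 20 nM CYP3A4 in 200 mM KPO4, with 60 min NADPH-driven reaction at room temperature after 10 min compound exposure. Ketoconazole (57 uM) defined 100% inhibition.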
# [3] = target: Lethal(3)malignant brain tumor-like protein 1 (Homo sapiens) (UniProt Q9Y468); assay: qHTS Assay for the Inhibitors of L3MBTL1: Hit Validation (AID 540279); settings: L3MBTL1 methyl-lysine binding inhibition, biochemical qHTS; note: potency is the fitted concentration of half-maximal effect; nearly all actives have a fitted effect of over 70% in size
# Procedure, shortened: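 L3MBTL1 (50 nM final) preformed 30 min with biotinylated H3(1-15)K9me1 peptide (75 nM), then compound 30 min at room temperature. Streptavidin donor and nickel chelate acceptor AlphaScreen beads (10 ug/mL each final) added for 30 min before read.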
# [4] = target: DNA polymerase iota (Homo sapiens) (UniProt Q9UNA4); assay: qHTS for Inhibitors of Polymerase Iota: Confirmatory Assay for Cherry-picked Compounds (AID 720496); settings: Pol iota primer extension, TAMRA/BHQ fluorescence; note: potency is the fitted concentration of half-maximal effect
# Procedure, shortened: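 Extension of a quenched TAMRA-reporter/BHQ-2-template DNA substrate (50 nM) by 10 nM Pol iota after 15 min compound preincubation. Strand-displacement fluorescence (525/598 nm) was read kinetically at 0 and 10 min. Buffer-only wells served as negative control.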
# [5] = target: Flap endonuclease 1 (Homo sapiens) (UniProt P39748); assay: qHTS Assay for the Inhibitors of FEN1: Confirmatory Assay for Cherry-picked Compounds (AID 720498); settings: FEN1 flap cleavage, TAMRA/BHQ2 fluorogenic DNA substrate; note: potency is the fitted concentration of half-maximal effect; nearly all actives have a fitted effect of over 60% in size
# Procedure, shortened: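 Human FEN1 (10 nM reagent) was preincubated with compounds for 15 min at room temperature, then 50 nM final double-flap DNA substrate (5'-TAMRA flap, BHQ-2 quencher strand) was added. Fluorescence (ex 525/em 598 nm) was read at 0 and 15 min.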
# [6] = target: DNA polymerase eta (Homo sapiens) (UniProt Q9Y253); assay: qHTS for Inhibitors of Polymerase Eta: Confirmatory Assay for Cherry-picked Compounds (AID 720502); settings: Pol eta primer extension, TAMRA/BHQ fluorescence, 10 min; note: potency is the fitted concentration of half-maximal effect
# Procedure, shortened: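 Quenched-fluorescence replication assay: 10 nM Pol eta, 50 nM substrate final, 15 min compound preincubation at room temperature, 10 min kinetic reaction read at 525/598 nm.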
# [7] = qHTS Assay for the Inhibitors of L3MBTL1: Hit Validationin AlphaScreen Counterscreen (AID 602224); settings: signal inhibition; series mostly up to 57.1 µM
# Procedure, shortened: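 AlphaScreen signal was read after compounds, 1 nM biotin-His6 peptide and 10 ug/mL each of streptavidin donor and nickel acceptor beads incubated 30 min at room temperature in darkness, following a 15 min compound–peptide preincubation.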
# [8] = target: DNA dC->dU-editing enzyme APOBEC-3G (Homo sapiens) (UniProt Q9HC16); assay: qHTS for inhibitors of Vif-A3G interactions: Validation (AID 588379); settings: Vif-A3G protein interaction assay; series mostly up to 46.1 µM
# Procedure, shortened: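 Yellow fluorescence (Ex 488, Em 500-530) of Vif-coexpressing HeLa A3G-eYFP cells, scanned by Acumen cytometer, reports blocked A3G degradation. Cells plated at 700/well overnight at 37 deg C before compound addition, then a further overnight compound incubation at 37 deg C.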
# Sequence of Lethal(3)malignant brain tumor-like protein 1 (Homo sapiens) (Q9Y468 whole entry, looked up): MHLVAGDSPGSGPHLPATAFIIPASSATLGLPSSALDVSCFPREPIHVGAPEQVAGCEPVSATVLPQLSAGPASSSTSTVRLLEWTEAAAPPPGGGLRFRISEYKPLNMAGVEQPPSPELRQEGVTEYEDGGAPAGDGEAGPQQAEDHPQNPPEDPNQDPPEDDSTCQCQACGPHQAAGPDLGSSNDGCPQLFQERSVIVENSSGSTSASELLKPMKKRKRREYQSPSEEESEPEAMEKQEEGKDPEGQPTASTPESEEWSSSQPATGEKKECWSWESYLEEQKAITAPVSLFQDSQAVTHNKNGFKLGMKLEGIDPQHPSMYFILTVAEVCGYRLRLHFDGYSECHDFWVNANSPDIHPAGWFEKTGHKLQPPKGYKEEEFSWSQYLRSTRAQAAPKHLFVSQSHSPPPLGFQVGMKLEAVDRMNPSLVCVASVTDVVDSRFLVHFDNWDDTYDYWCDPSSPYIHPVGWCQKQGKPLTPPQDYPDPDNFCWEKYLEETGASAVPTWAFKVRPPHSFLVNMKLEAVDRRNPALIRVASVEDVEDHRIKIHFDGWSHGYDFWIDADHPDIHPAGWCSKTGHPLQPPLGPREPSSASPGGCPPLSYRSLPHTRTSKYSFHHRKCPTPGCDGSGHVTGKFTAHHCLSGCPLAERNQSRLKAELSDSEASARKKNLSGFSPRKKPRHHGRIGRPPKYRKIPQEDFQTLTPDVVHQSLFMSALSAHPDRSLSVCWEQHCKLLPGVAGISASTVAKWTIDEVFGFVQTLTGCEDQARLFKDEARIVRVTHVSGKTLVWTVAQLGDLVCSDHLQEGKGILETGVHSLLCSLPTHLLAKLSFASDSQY
# Sequence of Cytochrome P450 3A4 (Homo sapiens) (P08684 whole entry, looked up): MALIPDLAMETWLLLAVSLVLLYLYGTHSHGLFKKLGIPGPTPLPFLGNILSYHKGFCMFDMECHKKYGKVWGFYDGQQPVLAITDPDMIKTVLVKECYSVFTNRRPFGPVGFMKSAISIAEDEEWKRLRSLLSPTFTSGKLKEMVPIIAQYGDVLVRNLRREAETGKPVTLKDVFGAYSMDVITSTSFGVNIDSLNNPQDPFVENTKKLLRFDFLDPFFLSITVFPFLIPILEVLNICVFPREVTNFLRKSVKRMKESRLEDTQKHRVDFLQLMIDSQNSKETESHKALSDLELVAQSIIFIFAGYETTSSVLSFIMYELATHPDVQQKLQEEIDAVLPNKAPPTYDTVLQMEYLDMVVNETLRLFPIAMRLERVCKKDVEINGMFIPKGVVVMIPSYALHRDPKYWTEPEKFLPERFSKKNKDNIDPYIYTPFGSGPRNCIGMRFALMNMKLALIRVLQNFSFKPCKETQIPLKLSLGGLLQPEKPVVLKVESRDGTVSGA
# Sequence of DNA polymerase iota (Homo sapiens) (Q9UNA4 whole entry, looked up): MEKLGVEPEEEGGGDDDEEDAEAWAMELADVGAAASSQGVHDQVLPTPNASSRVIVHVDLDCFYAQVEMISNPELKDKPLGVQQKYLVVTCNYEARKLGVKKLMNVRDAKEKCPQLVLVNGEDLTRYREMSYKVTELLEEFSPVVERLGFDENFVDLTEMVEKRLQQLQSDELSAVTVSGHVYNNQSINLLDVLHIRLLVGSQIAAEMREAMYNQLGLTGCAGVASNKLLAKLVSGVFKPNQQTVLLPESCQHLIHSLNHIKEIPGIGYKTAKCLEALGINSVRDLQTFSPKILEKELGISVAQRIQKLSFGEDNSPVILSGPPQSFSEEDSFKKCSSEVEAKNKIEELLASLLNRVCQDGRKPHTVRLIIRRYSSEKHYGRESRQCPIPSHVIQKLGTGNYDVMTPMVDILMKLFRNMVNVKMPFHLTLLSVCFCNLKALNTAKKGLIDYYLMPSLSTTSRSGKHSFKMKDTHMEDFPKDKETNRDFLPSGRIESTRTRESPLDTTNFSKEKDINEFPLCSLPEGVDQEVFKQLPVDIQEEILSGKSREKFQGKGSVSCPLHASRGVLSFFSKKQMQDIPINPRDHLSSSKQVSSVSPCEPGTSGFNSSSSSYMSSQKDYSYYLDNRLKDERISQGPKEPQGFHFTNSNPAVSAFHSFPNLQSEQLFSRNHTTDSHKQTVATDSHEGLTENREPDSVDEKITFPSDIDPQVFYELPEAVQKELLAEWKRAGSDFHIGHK
# Sequence of DNA polymerase eta (Homo sapiens) (Q9Y253 whole entry, looked up): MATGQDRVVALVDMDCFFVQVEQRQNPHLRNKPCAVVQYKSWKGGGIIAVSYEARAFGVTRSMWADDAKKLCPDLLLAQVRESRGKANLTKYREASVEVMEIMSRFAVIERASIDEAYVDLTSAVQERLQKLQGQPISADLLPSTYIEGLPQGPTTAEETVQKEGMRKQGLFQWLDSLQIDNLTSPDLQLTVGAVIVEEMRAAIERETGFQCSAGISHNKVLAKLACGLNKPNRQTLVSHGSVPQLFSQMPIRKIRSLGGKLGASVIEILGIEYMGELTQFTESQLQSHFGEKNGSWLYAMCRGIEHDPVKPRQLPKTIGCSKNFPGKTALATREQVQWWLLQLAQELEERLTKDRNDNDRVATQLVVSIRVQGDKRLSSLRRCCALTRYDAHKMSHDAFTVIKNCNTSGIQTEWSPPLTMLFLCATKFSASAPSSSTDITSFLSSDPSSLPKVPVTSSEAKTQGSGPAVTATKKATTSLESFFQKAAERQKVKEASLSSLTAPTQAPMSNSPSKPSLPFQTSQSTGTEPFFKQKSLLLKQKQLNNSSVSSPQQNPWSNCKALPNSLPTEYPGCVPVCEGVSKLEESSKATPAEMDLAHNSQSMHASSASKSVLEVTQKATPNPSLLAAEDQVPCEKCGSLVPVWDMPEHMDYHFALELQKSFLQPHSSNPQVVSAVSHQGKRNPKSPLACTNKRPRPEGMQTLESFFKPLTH
# Sequence of DNA dC->dU-editing enzyme APOBEC-3G (Homo sapiens) (Q9HC16 whole entry, looked up): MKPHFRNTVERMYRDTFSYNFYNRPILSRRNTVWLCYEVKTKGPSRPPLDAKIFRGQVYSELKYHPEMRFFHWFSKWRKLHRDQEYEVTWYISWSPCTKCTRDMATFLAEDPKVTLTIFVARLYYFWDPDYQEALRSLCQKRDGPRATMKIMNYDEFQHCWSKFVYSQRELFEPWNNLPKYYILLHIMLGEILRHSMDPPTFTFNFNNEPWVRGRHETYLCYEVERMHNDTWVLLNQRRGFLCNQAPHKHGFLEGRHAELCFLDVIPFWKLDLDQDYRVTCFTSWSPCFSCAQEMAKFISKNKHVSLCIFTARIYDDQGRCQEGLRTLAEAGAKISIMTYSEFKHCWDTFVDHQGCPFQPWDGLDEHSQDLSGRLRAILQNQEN
# Sequence of Flap endonuclease 1 (Homo sapiens) (P39748 whole entry, looked up): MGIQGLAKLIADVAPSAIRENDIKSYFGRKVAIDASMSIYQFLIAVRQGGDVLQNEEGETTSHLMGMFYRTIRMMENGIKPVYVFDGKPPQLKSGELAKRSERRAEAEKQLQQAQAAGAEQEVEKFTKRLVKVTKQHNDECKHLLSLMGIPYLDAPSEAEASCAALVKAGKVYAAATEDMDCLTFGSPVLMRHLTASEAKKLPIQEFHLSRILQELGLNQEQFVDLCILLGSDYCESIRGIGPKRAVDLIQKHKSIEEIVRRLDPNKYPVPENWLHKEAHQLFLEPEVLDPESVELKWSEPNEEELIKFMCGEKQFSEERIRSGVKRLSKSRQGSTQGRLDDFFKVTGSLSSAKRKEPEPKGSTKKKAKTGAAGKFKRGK
smiles,measurement,setting,value
C[C@@H]1C=C[C@](Cc2ccccc2)(C(=O)NCCCNc2ncc(C(F)(F)F)cc2Cl)N1C(=O)c1ccccc1,outcome,[1],inactive
same,Potency,[2],inactive
COc1ccc(Cc2nnc(NC(=O)Cc3cccs3)s2)cc1,Potency,[3],1.19 µM (active)
same,Potency,[4],16.8 µM (active)
same,Potency,[5],84.9 µM (active)
same,Potency,[6],19 µM (active)
COC(=O)c1ccc(C(NC(=O)OCc2ccccc2)/C(C)=C/[C@@H](C)C(=O)NCCN2CCOCC2)cc1 (stereo not given in full),outcome,[1],inactive
same,Potency,[2],inactive
COC(=O)N1CC=CC1(C)C(=O)NCc1ccc(C)o1 (stereo not given),outcome,[1],inactive
same,Potency,[2],inactive
CC(C)CC1(C(=O)NCc2ccccn2)C=CCN1C(=O)c1ccccc1 (stereo not given),outcome,[1],inactive
same,Potency,[2],inactive
CNC(=O)C1(C)C=CC2(CCCCC2)N1C(=O)OC (stereo not given),outcome,[1],inactive
same,Potency,[2],inactive
Cn1c2ccccc2c(=O)c2c(=O)n(Cc3ccco3)c(COc3ccccc3)nc21,Potency,[3],7.52 µM (active)
same,outcome,[7],inactive
same,Potency,[4],75.2 µM (active)
COC(=O)c1ccc(C(/C=C/[C@@H](C)C(=O)N(C)C)NC(=O)OCc2ccccc2)cc1 (stereo not given in full),outcome,[1],inactive
same,Potency,[2],inactive
CC1=C(C(=O)OCc2ccccc2)C(c2ccc(C3CCCCC3)cc2)NC(=O)N1CCCCCC(=O)O (stereo not given),outcome,[1],inactive
same,Potency,[2],inactive
CC(=O)N1CC=CC1(C)C(=O)O (stereo not given),outcome,[1],inactive
same,Potency,[2],inactive
CC(=O)N1CC=CC1(C)C(=O)NCC1CC1 (stereo not given),outcome,[1],inactive
same,Potency,[2],inactive
C1CCN2CC3CC(CN4CCCC[C@@H]34)C2C1 (stereo not given in full),Potency,[8],inactive
O=C(COC(=O)c1ccc(F)cc1F)Nc1ncccn1,Potency,[3],5.97 µM (active)
same,outcome,[7],inactive
same,Potency,[4],21.2 µM (active)
same,Potency,[6],37.9 µM (active)
